The nature of assay [1]: cAMP Responsive Elements (CRE) small molecule antagonists, cell-based qHTS assay: qHTS cell viability counter screen (AID 2060913). Further: nearly all actives have a fitted effect of over 40% in size. The settings on record: CRE-bla HEK293T viability, CellTiter-Glo luminescence, 5 h; series mostly up to 92.4 µM. In outline: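 CRE-bla HEK293T cells (2,000/well, 18 h) given compound plus NKH477 0.25 uM final for 3 h at 37C; viability counter-screen by CellTiter-Glo luminescence in same wells after 30 min.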
(Quantitative high-throughput screening tests each substance at several concentrations.)

Assay [2] in a line: cAMP Responsive Elements (CRE) small molecule agonists, cell-based qHTS assay: qHTS cell viability counter screen (AID 2060914).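 Further: viability read after 3 h of compound exposure; nearly all actives have a fitted effect of over 50% in size.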 The note with it: CRE-bla HEK293T viability, CellTiter-Glo luminescence, 5 h; series mostly up to 92.4 µM. The method in brief:
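CRE-bla HEK293T cells in 10% dialyzed FBS medium were exposed to compounds for 3 h at 37C after 18 h plating. CellTiter-Glo was then added in the same wells, and luminescence was read after 30 min at room temperature.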

Inconclusive results are not listed. Entries that show only a call come without a potency. Calls of active or inactive are those of the source. The call rests on the fitted dose curve; in most records, active means well fitted cell-killing curve with a large enough effect in the repeat runs; inconclusive means weak or mixed curves, or effect the other way; inactive means flat fitted curve, though single readings scatter.

As to `Cc1cccc2c1ccc1ccccc12`, the Potency entry in assay [1] and in assay [2] was “inactive” each time.
Consider `CN1CCN(C)CC1`, for which the Potency entry in assay [1] and in assay [2] was “inactive” in each case.
For `FC(F)(F)C(F)(F)C(F)(F)C(F)(F)CCI`, the Potency result in assay [1] and in assay [2] was “inactive” throughout.
Take `CN(C)CCOC(c1ccc(Cl)cc1)c1ccccn1` (stereo not drawn): the Potency result in assay [1] and in assay [2] was “inactive” each time.
For the compound `CC1=CCC2CC1C2(C)C` (stereo not drawn), the Potency entry in assay [1] and in assay [2] was “inactive” throughout.
Consider `CC1(C)O[C@@H]2C[C@H]3[C@@H]4CCC5=CC(=O)C=C[C@]5(C)[C@@]4(F)[C@@H](O)C[C@]3(C)[C@]2(C(=O)CO)O1`, for which the Potency entry in assay [1] and in assay [2] was “inactive” in each case.
For the compound `Cc1cccc(C(=O)O)c1[N+](=O)[O-]`, the Potency result in assay [1] and in assay [2] was “inactive” each time.
Regarding `C[C@@H](N)C(=O)O`, the Potency entry in assay [1] and in assay [2] was “inactive” each time.
For `O=C=NCCCCCCN=C=O`, the Potency entry in assay [1] and in assay [2] was “inactive” in each case.
As to `CCCC(C)C(O)CC` (stereo not drawn), the Potency entry in assay [1] and in assay [2] was “inactive” throughout.
For the compound `CNS(=O)(=O)CCc1ccc2[nH]cc(C3CCN(C)CC3)c2c1`, the Potency result in assay [1] and in assay [2] was “inactive” throughout.
For `COC(=O)CCC(=O)OC`, the Potency entry in assay [1] and in assay [2] was “inactive” throughout.
For the compound `C=C[C@@H](C)CCC=C(C)C`, the Potency result in assay [1] and in assay [2] was “inactive” throughout.
Consider `NC(=O)c1ncn([C@@H]2O[C@H](CO)[C@@H](O)[C@H]2O)c1O`, for which the Potency result in assay [1] and in assay [2] was “inactive” throughout.

The values are drawn from PubChem BioAssay (Tox21).
